Assay results reported in PubChem BioAssay (NCI).
The panel holds about 83,000 compounds, 20% with a hit somewhere; the sample as a whole holds those more often.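 96-well plates, one dose, 48 hours. Percent growth reported; active if below 10.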 Calls of active or inactive are those of the source.

System: HL-60(TB) leukemia
Test: NCI-60 one-dose screen, 48 h (100 = growth as untreated, 0 = no growth, -100 = all killed)
Conditions: 10 µM unless noted

Compound	growth
CCOC(=O)C(CNc1ccccc1)C(=O)OCC	101% (inactive)
C#COc1cccc(Nc2ncnc3cc(NC(=O)[C@H](C)Cl)ccc23)c1	99.4% [6.25 µM] (inactive)
CCCCCCCCn1ccc2cc(NC(=O)CN3CCN(c4cc(C)nc(Cl)n4)CC3)ccc21	83.3% (inactive)
O=C(NC(Cc1nnc2n(Cc3ccccc3)c(=O)c3c4c(sc3n12)CCCC4)c1ccc(Cl)cc1)c1ccccc1 (stereo not given)	78.5% (inactive)
CC1=C(NCCN2CCCC2)C(=O)c2c(OCc3ccc(C(F)(F)F)cc3)cccc2C1=O	-20.6% (active)
Oc1c(CN2CCC(N3CCCCC3)CC2)cc(Cc2cc(CN3CCC(N4CCCCC4)CC3)c(O)c3ncccc23)c2cccnc12	-6.31% (active)
COc1cc(C2CC(c3ccc(Nc4nc(NCCO)nc(NCCO)n4)cc3)=NN2c2cc(Cl)cc(Cl)c2)cc(OC)c1OC (stereo not given)	-5.04% (active)
C=C1C(=O)O[C@H]2[C@H]1CC/C(COC(=O)NCCc1c[nH]c3ccc(OC)cc13)=C\CC[C@@]1(C)O[C@@H]21	-42.8% (active)
O=C(Nc1ccc(Br)cc1)C1=NCCCCN1	98% (inactive)
Nc1c(C(=O)Nc2ccccn2)sc2nc3c(cc12)C(O)CCC3 (stereo not given)	9.6% (active)
NC(=O)NC(=O)c1ccc(Cl)cc1	95% (inactive)
O=C1/C(=C/c2ccccn2)NC(=S)N1c1ccccc1Cl	26.9% (inactive)
O=C1/C(=C/c2ccccc2O)N=C2SCCCN12	108% (inactive)
COc1ccc(-c2nc3sc(C)cn3c2/C=C/C(=O)c2cc(OC)c(OC)c(OC)c2)cc1	55.9% (inactive)
CCCc1cc2c(cc1CN(Cc1cc3c(cc1CCC)OCO3)C(=N)OCC)OCO2	105% (inactive)
Brc1ccc2c(c1)c(-c1nc(-c3c[nH]c4ncccc34)cs1)cn2CCCN1CCCCC1	13.3% (inactive)
Cc1cc(O)c(=O)cc2c1C[C@H]1CC(C)(C)/C=C/C[C@]3(C)Oc4cc(=O)c(O)cc(C)c4C[C@H]3C[C@H](O)[C@@]1(C)O2	-19.8% (active)
COc1cc(NC(=O)COc2cc(C)nc3ccc(OC)cc23)cc(OC)c1	80.3% (inactive)
Cc1ccc(C(=NN=C(N)N)c2ccc(C)cc2)cc1	-28% (active)
CCCC(=O)Oc1ccc(CC)cc1	97.6% (inactive)

Compound	growth
CCCCN(CCC#N)C(N)=O	99.6% (inactive)
CCCCCCN(CCCCCC)CCC(=O)Nc1ccc(S(=O)(=O)c2ccc(NC(=O)CCN(CCCCCC)CCCCCC)cc2)cc1	80% (inactive)
COc1ccc(C2=C(c3ccccc3)c3ccc(OC(C)=O)cc3OC2(C)C)cc1	-17.1% (active)
CN(C)c1ccc(-c2cc(-c3ccc(Nc4nc(Nc5ccccc5)nc(Nc5ccc(Cl)cc5)n4)cc3)nc(N)n2)cc1	56.3% (inactive)
Clc1ccc(/C=N/Nc2nc3ccccc3s2)c(Cl)c1	98.5% (inactive)
O=C(CC1Sc2ccccc2NC1=O)NNc1ccc(F)cc1 (stereo not given)	14.3% (inactive)
O=C(CI)OCC(COC(=O)CI)OC(=O)CI	53.3% (inactive)
O=C(/C=C/c1ccccc1)c1ccc(-n2cc(CN3CCN(c4cc5c(cc4F)c(=O)c(C(=O)O)cn5C4CC4)CC3)nn2)cc1	99.1% (inactive)
CCCc1cc2cc(-n3nc(C)c4c3CC(C)(C)CC4=O)cc(NC3CCC(O)CC3)c2c(=O)[nH]1 (stereo not given)	2.27% (active)
Cc1ncc(C(=O)Nc2ccc(CN3CCN(C)CC3)c(C(F)(F)F)c2)cc1C#Cc1cnc(N)c2ccncc12	-52.8% (active)
COc1ccc(N/N=C/c2ccc3c(c2)Sc2ccccc2N3C)cc1	57.3% (inactive)
c1ccc2c(-c3nc(-c4c[nH]c5ncccc45)cs3)c[nH]c2c1	88% (inactive)
CCCCNC(=O)c1ccc2c(c1)nc(-c1ccccc1)n2C1CCCCC1	115% (inactive)
COc1ccc(/C=C2\COc3ccc(O)c(O)c3C2=O)c(OC)c1	-13.2% (active)
COC(=O)c1cc(O)c2cc3c(cc2c1-c1cc(OC)c(OC)c(OC)c1)OCO3	5.92% (active)
COc1ccc(/C(=C\c2ccc3c(c2)OCO3)C(=O)Nc2nc3ccc(F)cc3s2)cc1OC	93% (inactive)
CCCC(C)(C)COC(=O)c1cccc(N)c1	57.8% (inactive)
COc1ccc(-c2c(-c3ccc(OC)c(O)c3)cnc3ncnn23)cc1	106% (inactive)
O=c1sn(-c2cccc3ccccc23)c(=O)n1Cc1ccccc1	51.2% (inactive)
N[C@@H]1CCN(C(=O)c2cc3cc(Cl)c(F)c(F)c3[nH]2)C1	97.7% (inactive)
